Out of some 48,000 compounds screened, about 13,000 (27%) showed an effect of 50% or more. This is one part of the list.
Test system: Wolbachia pipientis
Assay: Anti-Wolbachia Cell-Based Screen
Format: functional
Design: scale not given: in the data most compounds retested in dose-response had high values
Conditions: 5 µM

Structure (SMILES)	Percent Effect [%]
COC(=O)N1CCCN(C(=O)c2cccc3cccnc23)CC1	-4.967
CC(=O)Nc1nc(C(=O)N2CCCC(n3nc(C)cc3C)C2)cs1 (configuration not stated)	-2.313
CCc1cccc(N2CCC(NC(=O)c3cc[nH]n3)CC2)c1	15.39
COc1ccc(NC(=O)NCC(O)c2ccccc2F)c(OC)c1 (configuration not stated)	84.27
Cc1ccc(-n2nnc(C(=O)NCC3(CO)CC3)c2C2CC2)cc1	112.7
Cc1nn(CCC#N)c(C)c1[C@@H]1C=C[C@@H](NCc2ccc(F)cc2)C1	-3.605
COC(=O)c1cc(NCC(=O)NC(N)=O)cc(C(F)(F)F)c1	4.503
CSc1ccc(S(=O)(=O)NC2CNC(=O)C2)cc1 (configuration not stated)	-0.4933
Cc1cccc(N2CCC3(CCCC(=O)N3)CC2)n1.O=C(O)C(F)(F)F	-22.27
CCCC(=O)NCC(=O)Nc1cc(F)ccc1SCC(F)F	9.844
CS(=O)(=O)c1cc(Cl)cnc1C1CCN(C(=O)C2CCCO2)CC1 (configuration not stated)	120.4
c1coc(CNCC2Cn3nncc3CO2)c1 (configuration not stated)	91.63
Cc1cc(=O)[nH]c(=O)n1COCc1ccccc1	71.08
O=C1C(NCc2nnc3n2CCCC3)CCCN1c1cccc(F)c1 (configuration not stated)	-1.768
Cc1nc(C)n(CC2CCCN(CCCOc3ccccc3)C2)n1 (configuration not stated)	-19.22
CC(C#N)CNC(=O)Nc1ccc(-c2cc[nH]n2)cc1 (configuration not stated)	-10.22
COc1cc(F)c(CN2CC[C@@](O)(C3CC3)[C@H](C)C2)cc1OC	9.055
Cn1cccc1CN1CCC2(CC1)CN(c1ncccn1)CCO2.O=C(O)C(F)(F)F	0.2482
Cc1nc(CN2CCC(N(C)Cc3noc(C(C)C)n3)C2)cs1 (configuration not stated)	19.33
Cc1c(-c2cc(-c3cnn(C)c3C)n(CC(=O)NC3CC3)n2)cnn1C	78.99
C[C@@H]1CN(C2(C(=O)N3CC[C@H](O)C3)Cc3ccccc3C2)C[C@H](C)O1	3.055
COC(=O)c1ccc(C(=O)N2CCCC(Nc3ccc(F)cc3)C2)cc1 (configuration not stated)	-50.64
CN(C(=O)c1cccc(C(=O)NCC(F)(F)F)c1)c1ccccc1	-5.375

Structure (SMILES)	Percent Effect [%]
CC(C)n1ncc2cc(NC(=O)N3CCC(N4CCCC4)C3)cnc21 (configuration not stated)	-0.151
CSc1ccc(NC(=O)NCC(O)C2CC2)cc1F (configuration not stated)	-6.513
CN1CCN(Cc2cn3c(n2)CN(Cc2ccc(F)cc2)CC3)CC1.O=C(O)C(F)(F)F.O=C(O)C(F)(F)F.O=C(O)C(F)(F)F	107.8
Cc1ncc(CN2CCC(CNS(=O)(=O)C3CC3)C2)cn1 (configuration not stated)	-9.849
CC(=O)NCCC(=O)NCC1(c2c(F)cccc2F)CCCC1	8.916
CN(CC(N)=O)Cc1ccc(F)cc1Cl	-24.21
Cc1ccc2c(c1)c(CNC(C)Cn1nc(C)cc1C)nn2C (configuration not stated)	8.057
CCCc1n[nH]c(C2CN(C(=O)c3n[nH]c4ccccc34)CCO2)n1 (configuration not stated)	103.5
O=C1C(NCc2ccccc2O)CCN1Cc1ccccc1 (configuration not stated)	-5.18
Cc1nc(CC(=O)NCc2csc(N3CCCC3)n2)cs1	17.94
Cc1nc(-c2noc3ccc(C(=O)NCCN(C)C)cc23)co1	-5.984
Cn1cc(C(=O)NCC2CCN(C(=O)NC3CC3)CC2)cn1	82.18
Cc1cc(C)cc(CN2CCN(C(=O)C3CCC3)[C@@H]3CS(=O)(=O)C[C@@H]32)c1	5.878
Cc1c(CN2CC[C@@H](N3CCC(O)CC3)[C@H](O)C2)[nH]c2ccc(F)cc12	105.6
OCC1(O)CCCN(Cc2ccc(-c3cc[nH]n3)s2)CC1 (configuration not stated)	3.83
COc1ccccc1N1CCC(CNS(=O)(=O)c2cccc(C#N)c2)C1 (configuration not stated)	87.58
CCOCC(=O)NC1(c2cccc(Br)c2)CC1	-23.15
CCOc1ncc(NC(=O)c2ccccn2)c(OCC)n1	0.09854
COc1ccc(C2CC(=O)NCc3nc(N(C)C)sc32)c(O)c1 (configuration not stated)	-25.68
CN(C)[C@@H]1CCN(c2ncccn2)[C@H]1Cc1cccnc1.O=C(O)C(F)(F)F.O=C(O)C(F)(F)F	5.907
CC(C)C(=O)N1CCCC2(C1)CN(c1nncs1)CCO2.O=C(O)C(F)(F)F (configuration not stated)	94.93
Cn1cccc1C(=O)N1C[C@@H]2CCN(c3cccnc3)C[C@@H]2C1.O=C(O)C(F)(F)F	-18.75
CCCc1nc(C)c(C(=O)NC2CCN(c3ncccn3)CC2)s1	-4.746

Structure (SMILES)	Percent Effect [%]
CN(C)CCNC(=O)C1Cc2nc(-c3ccsc3)sc2N1CC1CC1.O=C(O)C(F)(F)F (configuration not stated)	106.6
CCCC(=O)Nc1cc2c(cc1OC)NC(=O)CC2c1ccc(CC)o1 (configuration not stated)	133.6
Cc1nc(N)cc(C2CN(C(=O)c3ccn(C)n3)CCO2)n1 (configuration not stated)	-11.99
CN(Cc1ccon1)CC1CCOc2ccccc2C1 (configuration not stated)	-13.25
O=C(CCc1ccc(OC(F)(F)F)cc1)N1CCCS1(=O)=O	14.48
Cc1noc2ncc(C(=O)NCC3CCOC3)cc12 (configuration not stated)	-15.76
CNC(=O)C(C)CNC(=O)c1coc(COc2cccc(F)c2F)n1 (configuration not stated)	-14.56
CCn1cc2c(n1)C(COC)CN(C(=O)COc1ccccc1C)C2 (configuration not stated)	-8.136
CS(=O)(=O)N1CCO[C@@H]2CN(C(=O)Cc3cccs3)CC[C@@H]2C1	99.33
COc1cccc(CC(=O)N2CC[C@H]3[C@@H]2CCC(=O)N3C)c1	-18.88
CCN1CCN(c2ccc(F)cc2C(C)NCc2cscn2)CC1 (configuration not stated)	16.44
CCCc1n[nH]c(C2CN(Cc3nnc(C4CC4)o3)CCO2)n1 (configuration not stated)	-2.84
CC(C)(C)C(O)CN1CCN(Cc2cccc(C#N)c2)CC1 (configuration not stated)	-1.667
Cc1nn(C)cc1-c1ccnc(N(C)Cc2ccon2)n1	9.555
COCCN1C(=O)CCC12CCN(c1ncc(F)cn1)CC2.O=C(O)C(F)(F)F	4.325
Cc1cnc(N2C[C@H]3C[C@H](C(=O)N(C)C)[C@@H](C2)O3)nc1	-7.121
CCN(CC)Cc1cnc2n1CCN(C1CCOC1)CC2 (configuration not stated)	-1.376
CC(Nc1nc2c(cnn2C)c(=O)[nH]1)c1ccc2c(c1)CCCC2 (configuration not stated)	4.227
CN(C)c1cc(C(=O)NCC2(c3ccc(F)cc3)CC2)ccn1	-8.141
COc1ccc(C)cc1CN1CCCC1c1noc(C2CC2)n1 (configuration not stated)	18.68
CCNC(=O)N1CCC(NC(=O)NCCc2cc(F)cc(F)c2)C1 (configuration not stated)	-1.465
